Laboratory results published in PubChem BioAssay (NCATS).
Values joined by “and” are separate entries in the source; they are usually repeats but may differ in a detail not shown here. Equal entries are not always repeated. Records with an inconclusive call do not appear. Entries that show only a call come without a potency. The source holds several records for some structures; these can differ, active in one and inactive in another. Active and inactive are the calls of the source. Calls come from the whole dose curve; as a rule, active = well fitted curve in the direction sought with a large enough effect; inconclusive = small, poorly fitted or top-dose-only effect, or another doubt; inactive = no such curve, though single readings can be large; an effect the other way counts as inactive or inconclusive.

Assays:
[1] = Viability qHTS for spleen associated tyrosine kinase inhibitor (SYKi) naive MV4-11 cells (AID 1963823); note: nearly all actives have a fitted effect of over 40% in size
Method in brief: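 Read-out: CellTiter-Glo luminescence. Exposure: 72 hr, 37 C, 5% CO2, 95% humidity. Cells: MV4-11 without SYK inhibitor history, 500/well, qHTS format.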

[2] = Viability qHTS for spleen associated tyrosine kinase inhibitor (SYKi) drug resistant MV4-11 cells (AID 1963824); note: nearly all actives have a fitted effect of over 35% in size
Method in brief: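 SYK-inhibitor-resistant MV4-11 AML cells were seeded at 500 per well onto compound and cultured 72 hours (37 °C, 5% CO2). CellTiter-Glo was then added, and after 10 min at room temperature, luminescence gave viability.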

[3] = Quantitative highthroughput screen to assess conditional lethalithy of NOMO1 cells grown in RPMI1640 with untreated serum (RPMI+s) (AID 1963876); note: nearly all actives have a fitted effect of over 35% in size
Method in brief: (§1)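 Each medium arm—HPLM with 10% dialyzed FBS, or RPMI1640 with 5 mM glucose and 10% untreated or dialyzed FBS—was screened against an 11-point, 3-fold compound titration for 48 h at 37 °C, with CellTiter-Glo luminescence as endpoint.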

[4] = Quantitative highthroughput screen to assess conditional lethalithy of NOMO1 cells grown in RPMI1640 with dialyzed fetal bovine serum (RPMI+ds) (AID 1963877); note: nearly all actives have a fitted effect of over 30% in size; for Viability: series mostly up to about 46 µM
Method in brief: as §1

[5] = Quantitative highthroughput screen to assess conditional lethalithy of P12 Ichikawa cells grown in Human Plasma-Like Medium with dialyzed fetal bovine serum (HPLM+ds) (AID 1963879); conditions: Potency: viability; note: nearly all actives have a fitted effect of over 35% in size; for Viability: series mostly up to about 46 µM
Method in brief: as §1

[6] = Quantitative highthroughput screen to assess conditional lethalithy of P12 Ichikawa cells grown in RPMI1640 with dialyzed fetal bovine serum (RPMI+ds) (AID 1963880); conditions: Potency: P12-Ichikawa viability; note: nearly all actives have a fitted effect of over 35% in size
Method in brief: as §1

[7] = Quantitative highthroughput screen to assess conditional lethalithy of P12 Ichikawa cells grown in RPMI1640 with untreated serum (RPMI+s) (AID 1963881); conditions: Potency: viability; note: nearly all actives have a fitted effect of over 35% in size; for Viability: series mostly up to about 46 µM
Method in brief: as §1

[8] = Cellular viability qHTS for adrenocortical cancer (ACC) cell line SW-13 (AID 1963989); conditions: SW-13 ACC cells viability, CellTiter-Glo, 48 h; activity (max response): stronger effect = lower value; note: nearly all actives have a fitted effect of over 65% in size;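 for activity (max response): cells grown in serum-free medium with ITS supplement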
Method in brief: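 Here, serum-free SW-13 cultures were dosed up to 46 uM. Following 48 h, ATP-dependent luminescence (CellTiter-Glo) reported viable cells, and logistic modeling produced IC50 values.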

[9] = Cellular viability qHTS for adrenocortical cancer (ACC) cell line NCI-H295R (AID 1963990); note: nearly all actives have a fitted effect of over 60% in size
Method in brief: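 Viability of NCI-H295R after 48 h of treatment (final up to 46 uM) measured through cellular ATP luminescence.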

[10] = Quantitative highthroughput screen to assess conditional lethalithy of NOMO1 cells grown in Human Plasma-Like Medium with dialyzed fetal bovine serum (HPLM+ds) (AID 1963878); note: nearly all actives have a fitted effect of over 35% in size
Method in brief: as §1

[11] = Quantitative highthroughput screen to assess conditional lethalithy of SEM cells grown in Human Plasma-Like Medium with dialyzed fetal bovine serum (HPLM+ds) (AID 1963882); note: nearly all actives have a fitted effect of over 35% in size; for Viability: series mostly up to about 46 µM
Method in brief: as §1

[12] = Quantitative highthroughput screen to assess conditional lethalithy of SEM cells grown in RPMI1640 with unreated serum (RPMI+s) (AID 1963883); note: nearly all actives have a fitted effect of over 35% in size
Method in brief: as §1

[13] = Quantitative highthroughput screen to assess conditional lethalithy of SEM cells grown in RPMI1640 with dialyzed fetal bovine serum (RPMI+ds) (AID 1963884); note: nearly all actives have a fitted effect of over 35% in size; for Viability: series mostly up to about 46 µM
Method in brief: as §1
Potency is the fitted concentration of half-maximal effect.

## CCN1CC2(COC)C3[C@@H](OC)C4C1C3(C1C[C@]3(O)[C@H](OC(=O)c5ccccc5)C1[C@]4(OC(C)=O)[C@@H](O)[C@@H]3OC)[C@H](OC)C[C@H]2O (stereo partly specified)
[1]
  Potency: inactive
[2]
  Potency: inactive

## CSCC[C@@H](NC(=O)[C@@H](Cc1ccccc1)NC(=O)CNC(=O)CNC(=O)[C@@H](N)Cc1ccc(O)cc1)C(=O)O
[1]
  Potency: inactive
[2]
  Potency: inactive
[3]
  Potency: inactive
[4]
  Potency: inactive
[5]
  Potency: inactive
[6]
  Potency: inactive
[7]
  Potency: inactive
[8]
  activity (max response): 3.41% (inactive)
[9]
  Potency: inactive

## COC[C@H]1OC(=O)c2coc3c2[C@@]1(C)C1=C(C3=O)[C@@H]2CC[C@H](O)[C@@]2(C)C[C@@H]1OC(C)=O
[1]
  Potency: 11.6 µM (active)
[2]
  Potency: 14.6 µM (active)
[4]
  Potency: inactive

## Clc1ccc(CO/N=C(\Cn2ccnc2)c2ccc(Cl)cc2Cl)c(Cl)c1
[1]
  Potency: 13.3 µM (active)
[2]
  Potency: 9.44 µM (active)

## CC1=CC2/C=C(\C)CCC(O)C(O)/C=C/C(=O)C23C(=O)NC(CC(C)C)C3C1C (stereo unspecified)
[1]
  Potency: 1.26 µM (active)
[2]
  Potency: 1.42 µM (active)

## Fc1ccc(C(OCCN2CCN(CCCc3ccccc3)CC2)c2ccc(F)cc2)cc1
[1]
  Potency: 5.96 µM (active) and 6.61 µM (active)
[2]
  Potency: 6.68 µM (active) and 6.61 µM (active)
[10]
  Potency: 20.9 µM (active)
[8]
  Potency: 5.8 µM (active) and 14.1 µM (active)
[9]
  Potency: 4.61 µM (active) and 11.2 µM (active)

## Cc1ncc(OC[C@@]2(c3cccc(F)c3)C[C@H]2C(=O)Nc2ccc(F)cn2)c(C)n1
[1]
  Potency: inactive
[2]
  Potency: inactive
[3]
  Potency: inactive
[6]
  Potency: inactive
[8]
  activity (max response): 7.8% (inactive)

## CNCC(O)c1ccc(O)cc1 (stereo unspecified)
[1]
  Potency: inactive
[2]
  Potency: inactive
[3]
  Potency: inactive
[5]
  Potency: inactive
[6]
  Potency: inactive
[11]
  Potency: inactive
[12]
  Potency: inactive
[13]
  Potency: inactive
[8]
  activity (max response): -3.15% (inactive) and -7.74% (inactive)
[9]
  Potency: inactive

## CCC1NC(=O)C2C(Cl)C(Cl)CN2C(=O)C(C(C)O)NC(=O)CC(c2ccccc2)NC(=O)C(CO)NC1=O (stereo unspecified)
[1]
  Potency: inactive
[2]
  Potency: inactive

## C[C@]12CC[C@H]3[C@@H]([C@H](O)CC4=CC(=O)CC[C@@]43C)[C@@H]1CC[C@@H]2O
[1]
  Potency: inactive
[2]
  Potency: inactive

## CC[C@@]1(O)C(=O)OCc2c1cc1n(c2=O)Cc2cc3ccccc3nc2-1
[1]
  Potency: 0.0235 µM (active)
[2]
  Potency: 0.0235 µM (active)
[3]
  Potency: 0.0743 µM (active)
[4]
  Potency: 0.0662 µM (active)
[10]
  Potency: 0.0662 µM (active)
[5]
  Potency: 0.0296 µM (active)
[6]
  Potency: 0.0209 µM (active)
[11]
  Potency: 0.0469 µM (active)
[12]
  Potency: 0.0235 µM (active)
[13]
  Potency: 0.0264 µM (active)
[8]
  Potency: 126 nM (active)

## CC(C)c1cccc(C(C)C)c1O
[1]
  Potency: inactive
[2]
  Potency: inactive
[4]
  Potency: inactive
[10]
  Potency: inactive
[6]
  Potency: inactive
[7]
  Potency: inactive
[11]
  Potency: inactive
[12]
  Potency: inactive
[13]
  Potency: inactive
[8]
  activity (max response): 18.8% (inactive) and -6.92% (inactive)
[9]
  Potency: inactive and 23.1 µM (active)

## COC(=O)C1(C)CCC(=O)C2(C)c3c(O)cc(C(C)C)cc3C(O)C(OC(C)=O)C12 (stereo unspecified)
[1]
  Potency: inactive
[2]
  Potency: inactive

## COC1C(O)C(C)OC(OC2C(CO)O[C@@H](O[C@@H]3CC4CCC5C(CC[C@]6(C)[C@@H](C7=CC(=O)OC7)CC[C@]56O)[C@@]4(C)[C@H](OC(C)=O)C3)C(O)C2O)C1O (stereo partly specified)
[1]
  Potency: 2.43 µM (active)
[2]
  Potency: 1.09 µM (active)

## C#CCN(C)[C@H](C)Cc1ccccc1
[1]
  Potency: inactive
[2]
  Potency: inactive
[4]
  Potency: inactive
[5]
  Potency: inactive
[6]
  Potency: inactive
[8]
  activity (max response): 4.66% (inactive) and -4.85% (inactive)
[9]
  Potency: inactive

## N[C@@H](Cc1ccc(N(CCCl)CCCl)cc1)C(=O)O
[1]
  Potency: 10.6 µM (active) and 833 nM (active)
[2]
  Potency: 7.5 µM (active) and 742 nM (active)
[3]
  Potency: 10.5 µM (active)
[5]
  Potency: 10.5 µM (active)
[6]
  Potency: 5.9 µM (active)
[7]
  Potency: 4.69 µM (active)
[11]
  Potency: 4.18 µM (active)
[12]
  Potency: 2.64 µM (active)
[13]
  Potency: 2.96 µM (active)
[8]
  activity (max response): -19.4% (inactive)
[9]
  Potency: 28.2 µM (active)

## CCNC(=O)C[C@@H]1N=C(c2ccc(Cl)cc2)c2cc(OC)ccc2-n2c(C)nnc21
[1]
  Potency: 411 nM (active) and 417 nM (active)
[2]
  Potency: 461 nM (active) and 417 nM (active)
[3]
  Potency: 9.35 µM (active)
[10]
  Potency: 5.9 µM (active)
[8]
  activity (max response): -15.2% (inactive)
[9]
  Potency: inactive

## CC(C)(C)c1cc(C=C(C#N)C#N)cc(Br)c1O
[1]
  Potency: 16.6 µM (active)
[2]
  Potency: 16.6 µM (active)
[3]
  Potency: inactive
[5]
  Potency: inactive
[6]
  Potency: inactive
[11]
  Potency: inactive
[12]
  Potency: inactive
[8]
  activity (max response): 9.19% (inactive)
[9]
  Potency: inactive
